High-throughput results: PubChem BioAssay, National Center for Advancing Translational Sciences (NCATS)
TDP1 block = blocks human tyrosyl-DNA phosphodiesterase 1; Q9NUW8; recombinant TDP1, AlphaScreen DNA substrate cleavage; Potency, µM (doses to about 130 µM), hits mostly inhibitors; 350,000 compounds, 0.28% hits; AID 485290; further: nearly all actives have a fitted effect of over 40% in size
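Enzyme-compound mixtures sat 15 min at room temperature, followed by a 5 min reaction with 15 nM final substrate and 10 min with AlphaScreen beads. Recombinant human Tdp1 was used at 1 nM final.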
G9a inh = inhibitors of human histone lysine methyltransferase G9a; Q96KQ7; Potency, µM (doses to about 102 µM), usual class: inhibitors; G9a H3K9 monomethylation, AlphaScreen, 2 h; 350,000 compounds, 8.8% hits; further: nearly all actives have a fitted effect of over 75% in size
Target sequence (Q96KQ7 913-1193 limits assumed): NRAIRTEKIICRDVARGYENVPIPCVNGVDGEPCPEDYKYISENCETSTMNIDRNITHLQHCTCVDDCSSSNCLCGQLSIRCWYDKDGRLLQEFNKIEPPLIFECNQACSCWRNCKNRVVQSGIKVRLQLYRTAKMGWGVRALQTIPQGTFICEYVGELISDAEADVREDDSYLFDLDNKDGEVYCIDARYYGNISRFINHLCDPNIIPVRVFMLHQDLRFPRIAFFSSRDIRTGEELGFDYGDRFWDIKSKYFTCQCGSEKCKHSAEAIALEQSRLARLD
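AlphaScreen read-out: biotin-H3K9 peptide (500 nM) methylation by 20 nM enzyme with 20 uM SAM, 2 h at room temperature after 15 min compound preincubation; anti-monomethyl H3K9 antibody plus donor/acceptor beads, 10 min dark.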
BAZ2B block = blocks human BAZ2B; Potency, µM (series often up to 114 µM), actives largely listed as inhibitors; AlphaScreen BAZ2B-H3K14Ac peptide displacement; 360,000 compounds, 4.4% hits; further: nearly all actives have a fitted effect of over 60% in size
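Inhibition is scored as reduced AlphaScreen emission. The BAZ2B/b-H3(5-23)K14Ac complex (50 nM each) in PBS pH 7.4, 0.01% Tween-20 meets compound (up to 110 uM) for 30 min at RT before bead addition.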
JMJD2A Tudor = blocks the human JMJD2A Tudor domain | O75164 | AlphaScreen JMJD2A-Tudor / H3K4me3 peptide binding | 390,000 compounds, 4.4% hits | Potency, µM (doses to about 114 µM), actives largely listed as inhibitors; further: nearly all actives have a fitted effect of over 50% in size
Sfp PPTase inh = blocks B. subtilis Sfp PPTase activity | Q9F4F7 | 310,000 compounds, 3.5% hits | AID 1490 | Potency, µM, most hits filed as inhibitors | Biochemical Sfp PPTase activity, qHTS;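 further: the enzyme is Sfp with the accession as filed and its product quenches rhodamine fluorescence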
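Buffer: 50 mM Hepes-Na pH 7.6, 10 mM MgCl2, 0.01% Nonidet P-40, 0.01% BSA. Enzyme 15 nM, pre-exposed to compound 15 min; substrates then added and fluorescence change tracked over 30 min.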
HP1b binding inh = inhibitors of HP1-beta chromodomain binding to methylated histone tails; P83916; AlphaScreen HP1-beta / biotin-H3K9me3 peptide binding; Potency, µM (series often up to 114 µM), hits mostly inhibitors; 390,000 compounds, 0.56% hits; AID 540317; further: nearly all actives have a fitted effect of over 70% in size
Target sequence (P83916 whole entry, looked up): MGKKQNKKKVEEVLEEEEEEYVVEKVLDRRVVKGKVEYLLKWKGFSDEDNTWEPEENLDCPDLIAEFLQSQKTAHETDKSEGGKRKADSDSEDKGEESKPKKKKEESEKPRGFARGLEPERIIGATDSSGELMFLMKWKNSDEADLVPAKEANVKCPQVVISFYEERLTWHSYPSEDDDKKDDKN
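AlphaScreen: HP1-beta (50 nM) preformed 30 min with biotin-H3(1-18)K9me3 peptide (50 nM) in PBS pH 7.4, 0.01% Tween-20. Compound added for 30 min at RT, then streptavidin donor/nickel chelate acceptor beads (10 ug/mL) for 30 min.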
A number is an active result; – = inactive; ? = inconclusive; · = no result shown; ! = not active in a repeat; [ ] = another dose, or the depositor's remark. An excerpt weighted towards active compounds, which were near 12% of everything screened. The call rests on the fitted dose curve; in most records, active means well fitted curve in the direction sought with a large enough effect; inconclusive means small, poorly fitted or top-dose-only effect, or another doubt; inactive means no such curve, though single readings can be large; an effect the other way counts as inactive or inconclusive.

SMILES | TDP1 block | G9a inh | BAZ2B block | JMJD2A Tudor | Sfp PPTase inh | HP1b binding inh
CC1CC(C)C(=O)[C@H](C(O)CC2CC(=O)NC(=O)C2)C1 (stereo partly specified) | – | –[2.33 µM] | · | · | – | ·
COc1cc(/C=N/NP(=S)(c2ccccc2)c2ccccc2)ccc1O | – | 45µM | – | ? | – | –
CCCCC(=O)N/N=C/c1c(O)n(Cc2ccco2)c(=O)[nH]c1=O | – | ? | 50µM | ? | – | –
CCSc1nc2n(n1)C(c1ccc(Cl)cc1Cl)C(C(=O)Nc1ccccc1C)=C(C)N2 (stereo unspecified) | – | – | – | – | · | –
CCN(CC)CCCCN1c2ccccc2Oc2ccc(Cl)cc21 | – | · | · | · | – | ·
C[C@@H](CO)NC(=O)[C@@H]1C=C2c3cccc4[nH]cc(c34)C[C@H]2N(C)C1 | – | · | · | · | – | ·
Cn1c2c(c3ccccc31)CCNCC2 | – | · | · | · | – | ·
O=C(N/N=C/c1c(O)n(Cc2ccco2)c(=O)[nH]c1=O)c1ccccc1O | – | ? | ? | 79µM | – | –
COc1cccc2c1C13CC[N+]4(CC5CC5)CO[C@]1(CCC(=O)C3)C4C2 | – | – | · | · | – | ·
Clc1ccc2ccccc2c1 | – | · | · | · | · | ·
CSCC[C@H](NC(=O)[C@H](CC(C)C)NC(=O)[C@@H](Cc1cnc[nH]1)NC(=O)[C@H](Cc1ccccc1)NC(=O)[C@@H](Cc1ccccc1)NC(=O)[C@@H](N)Cc1ccc(O)cc1)C(N)=O | – | · | · | · | – | ·
C[C@H](CCC(=O)O)C[C@H](C)C[C@H](C)C(=O)/C=C(\O)[C@H](C)C[C@H](C)C/C=C/[C@@H](C)[C@@H](O)[C@@H](C)[C@@H](O)C[C@@H]1CC[C@@](C)([C@H]2CC[C@@](C)([C@@H](C)O)O2)O1 | – | – | · | · | – | ·
Cc1ccc(N2C(=O)NC(=O)/C(=C/c3ccoc3)C2=O)cc1 | 3.2µM | · | 7.9µM | 10µM | 25µM | 10µM
C[C@@H]1OC(=O)[C@H]2C[C@H]3CCCC[C@@H]3[C@@H](/C=C/[C@H]3CCC[C@H](C)N3C)[C@@H]12 | – | – | · | · | – | ·
CCN(CC)c1ncnc2c1ncn2[C@@H]1O[C@@H](COP(=O)(O)OP(=O)(O)C(Br)(Br)P(=O)(O)O)[C@H](O)[C@H]1O | – | · | · | · | – | ·
CCCCCCCCCCCCCCCCOC[C@@H](O)COP(=O)([O-])OCC[N+](C)(C)C | – | – | · | · | – | ·
CN1CCc2nc(CO)c(CO)cc2C1 | –[21 µM] | · | · | · | – | ·
COc1ccc(NC(=O)N2CC3(CCN(C(=O)Oc4ccccc4)CC3)C2)cc1 | · | –[12.7 µM] | · | · | – | ·
O=C(O)C(O)(c1ccccc1)C1CCCC1 (stereo unspecified) | – | 25µM | ? | – | – | –
O=C(O)C1=CCCN(CCOC(c2ccc(C(F)(F)F)cc2)c2ccc(C(F)(F)F)cc2)C1 | – | · | · | · | – | ·
C=C(C)[C@]12C[C@@H](C)[C@@]34OC(Cc5ccccc5)(O[C@@H]1[C@@H]3C=C(COC(=O)Cc1cc(I)c(O)c(OC)c1)C[C@]1(O)C(=O)C(C)=C[C@@H]41)O2 | – | – | · | · | – | ·
COc1ccc(OCCOc2cccc(C=C3C(=O)NC(=O)NC3=O)c2)cc1 | · | ? | – | · | – | ·
CN(C)c1ccc(NC(=O)c2sc3nc4c(cc3c2N)N2CCC4CC2)cc1 | – | 5µM | ? | – | · | –
Brc1cc2c(cc1CN1CCN(c3ccccc3)CC1)OCCO2 | – | ? | ? | ? | – | –
Cc1oc(-c2ccc(Cl)cc2)nc1CN1CCC(C(=O)NCCCN2CCN(c3cccc(Cl)c3)CC2)CC1 | – | 10µM | ? | ? | · | –
SMILES | TDP1 block | G9a inh | BAZ2B block | JMJD2A Tudor | Sfp PPTase inh | HP1b binding inh
C=C(CC1(C(C)NP(=O)(c2ccccc2)c2ccccc2)CC1)c1ccccc1 (stereo unspecified) | – | · | · | · | – | ·
Oc1cc2c(cc1CN1CCN(c3ccc(F)cc3)CC1)OCO2 | –[0.0935 µM] | 8.91µM | ? | ? | – | –
Cc1ccc(Sc2ccc(C=C3C(=O)N(C)C(=O)N(C)C3=O)o2)cc1 | – | · | ? | – | 8.9µM | ?
COc1cc2c(cc1OC)-c1c(OC)c(OC)c(OC)c3ccnc(c13)C2=O | – | ? | 28µM | ? | – | –
O=C1C(Cl)=C(N2CCOCC2)C(=O)N1c1ccccc1F | · | 35µM | – | – | – | –
O=C(COc1ccccc1)N1CCN(C/C=C/c2ccccc2)CC1 | – | –[12.7 µM] | – | – | – | –
O=c1[nH]c(=S)n(-c2ccccc2F)c(O)c1C=Nc1ccc(N2CCOCC2)cc1 | – | – | – | – | – | –
O=C(NCCCN1CCCC1)c1ccc2c(c1)N(Cc1cccc(Cl)c1)C(=O)c1ccccc1S2=O (stereo unspecified) | – | 40µM | – | – | – | –
CCN(CC)CCOC(=O)C(C)(c1ccccc1)c1ccccc1 | – | –[12.7 µM] | · | · | – | ·
O=C(c1ccc2c(c1)N(Cc1ccc(F)cc1)C(=O)c1ccccc1S2)N1CCC2(CC1)OCCO2 | – | – | – | ? | · | –
CC1=NN(c2ccccc2)C(=O)/C1=C/c1c(O)[nH]c(=S)[nH]c1=O | ? | ? | ? | 79µM | 50µM | –
CC1=NN(c2ccccc2)C(=O)C1/C=C1\C(=O)NC(=O)N(c2ccc(C)c(C)c2)C1=O (stereo unspecified) | – | 45µM | ? | –[11.4 µM] | – | –
CCN(CC)P(=S)(c1c(C)nc2ccccn12)c1c(C)nc2ccccn12 | – | 14µM | – | – | 50µM | –
CCOc1c(P(=S)(N(C)C)N(C)C)c(C)nn1-c1ccccc1 | – | ? | – | – | – | –
Cc1ccc(CN2CCSc3ccc(C(=O)N4CCC5(CC4)OCCO5)cc32)cc1 | – | 50µM | – | ? | – | –
CCOC(=O)c1c(C)n(Cc2ccc3c(c2)OCO3)c2ccc(O)cc12 | – | ? | ? | – | – | –
O=C(O)CCC1NCC2CC1CN1CCCCC21 (stereo unspecified) | – | · | · | · | – | ·
CCN(CC1CCCN(CCc2cccc(OC)c2)C1)C(=O)c1ccc(COC)o1 (stereo unspecified) | – | – | – | – | – | –
COC(=O)C1=C(C)NC(C)=C(C(=O)NCCCN2CCC(c3ccccc3)(c3ccccc3)CC2)C1c1ccc([N+](=O)[O-])cc1 (stereo unspecified) | – | · | · | · | – | ·
O=C1NC(=S)NC(=O)C1=Cc1cccc2cc3ccccc3cc12 | – | 16µM | 32µM | – | 25µM | –
CNCCc1c[nH]c2ccc(O)cc12 | – | 10µM | · | 22µM | – | ?
CSc1ncc(/C=C2/C(=O)NC(=O)N(c3ccc(C)cc3)C2=O)cn1 | – | 10µM | – | – | 45µM | –
